Reference: ChEMBL document CHEMBL3433997, “St. Jude Leishmania screening dataset” (2016)
Several values for one entry are separate records, joined by “and”; a condition that tells them apart may be missing. Equal values may be shown once.

Biological target: Solute carrier family 2, facilitated glucose transporter member 1 (Homo sapiens) (UniProt P11166)
Assay: ST_JUDE_LEISH: Cytotoxicity at 2uM final concentration against transgenic Leishmania Mexicana promastigotes LmGLUT1 that are glucose transport deficient and complemented with the human glucose transporter GLUT1. Activity is measured by DNA content using SYBR green in vitro
Assay type: functional

Solute carrier family 2, facilitated glucose transporter member 1 (Homo sapiens), sequence (P11166 whole entry): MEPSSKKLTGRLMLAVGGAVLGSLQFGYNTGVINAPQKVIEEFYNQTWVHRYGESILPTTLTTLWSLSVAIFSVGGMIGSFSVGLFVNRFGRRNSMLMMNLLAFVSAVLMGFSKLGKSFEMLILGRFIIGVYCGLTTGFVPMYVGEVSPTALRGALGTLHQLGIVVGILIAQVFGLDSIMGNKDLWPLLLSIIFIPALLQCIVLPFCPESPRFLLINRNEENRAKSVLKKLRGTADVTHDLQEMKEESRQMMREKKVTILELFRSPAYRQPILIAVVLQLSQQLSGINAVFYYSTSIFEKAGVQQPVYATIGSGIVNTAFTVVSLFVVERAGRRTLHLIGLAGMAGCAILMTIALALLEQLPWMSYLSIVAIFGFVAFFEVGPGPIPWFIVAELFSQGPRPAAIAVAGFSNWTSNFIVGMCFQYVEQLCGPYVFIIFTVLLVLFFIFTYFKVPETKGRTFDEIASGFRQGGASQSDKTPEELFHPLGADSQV

Structure (SMILES) | inhibition
N#Cc1cccc(Nc2nccc(Nc3ccc(Oc4ccccc4)cc3)n2)c1 | 6.87%
CCCCN(Cc1cnccc1-c1ccc(Br)cc1)c1ccc(C(O)(C(F)(F)F)C(F)(F)F)cc1 | 3.94%
Brc1cc(Br)c2c(c1)C(NCCCNc1nc3ncccc3[nH]1)CCN2 (stereo not given) | 68%
O=C(C=Cc1ccc(Cl)c(Cl)c1)NCCCCCN1CCC(CCNS(=O)(=O)c2ccc(Br)cc2)CC1 | 2.45%
N=C(NCCc1c[nH]c2ccccc12)NCc1ccccc1Cl | -1.93%
N#Cc1cncc(-c2nc3c(N4CCN(c5cnccn5)CC4)cccc3n2CCNCc2ccccc2)c1 | 2.77%
Cc1cc2c(cc1C(F)(F)F)N(C(=O)Nc1ccc(C(=O)NC3CCN(Cc4ccccc4)C3)cc1)CC2 (stereo not given) | 4.56%
O=C1C(C2CCC(c3ccc(Cl)cc3)CC2)=C2OCC3COC2(O3)c2ccccc21 (stereo not given) | 1.13%
Nc1nc(N)c2c(Oc3cccc4ccccc34)cccc2n1 | 4.57%
c1ccc(CN2CCC(NCc3ccccc3-c3ccc(CNCc4ccc5c(c4)OCO5)cc3)CC2)cc1 | 11.8%
O=[N+]([O-])c1ccc(-c2nc3cc(C4=NC5CCCCC5N4)ccc3[nH]2)cc1 (stereo not given) | -0.03%
O=C(CCN(Cc1ccco1)c1nc(-c2ccc(F)cc2)nc2ccccc12)NC1CC1 | 4.96%
Cc1cccc2nc(-c3cccc(-c4cccc(NC(=O)c5ccc(=O)[nH]n5)c4)c3)[nH]c12 | 5.27%
Cc1ccc(CN(Cc2ccc(C(=O)N(C)C)cc2)Cc2ccc3c(c2)OCCO3)cc1C | 0.09%
CCCCOc1ccc(C(=O)C(CCC(CNC(C)(C)C)C(=O)c2ccc(OCCCC)cc2)CNC(C)(C)C)cc1 (stereo not given) | 43.9%
O=C(/C=C/c1ccccc1Cl)NC1CCC(CN2CCC(c3c[nH]c4ccncc34)CC2)CC1 (stereo not given) | -0.19%
COc1c(C2=CCN(CCCCNC(=O)c3ccc(-c4ccc(C#N)cc4)cc3)CC2)ccc2c1CCCC2 | 0.4%
Cc1noc(C)c1-c1cccc(CNCc2cccc(-c3cccc(-c4nc5cccc(C)c5[nH]4)c3)c2)c1 | -0.61%
COc1cc2c(cc1C(F)(F)F)N(C(=O)Nc1cc(F)cc(-c3cccnn3)c1)CC2 | -2.16%
Cc1ccc(Nc2nc3cc(Nc4ccnc(Nc5ccc(CS(C)(=O)=O)cc5)n4)ccc3o2)cc1 | 9.35%

Structure (SMILES) | inhibition
O=c1[nH]ccc2nc(N[C@@H]3CCNC3)nc(Nc3ccc4c(c3)S(=O)(=O)CC4)c12 | 5.93%
O=C(Nc1ccsc1C(=O)NC1CCCCC1)c1ccc(F)cc1 | 0.07%
COc1ccc(-c2c(C(F)(F)F)nn(C)c2NC(=O)Nc2ccc(F)cc2F)cc1 | -1.15%
N#CC(c1ccc(Br)cc1)c1ccc2c(C(F)(F)F)cc(C(F)(F)F)nc2n1 (stereo not given) | 4.94%
CCOc1ccc(C(Cc2ccccc2)NC(=O)c2cccnc2)cc1OCC (stereo not given) | 0.79%
COc1ccc(NC(=O)c2csc(-c3cc(NC(=O)c4ccnc(N5CCCC5)c4)ccc3C)c2)cc1N1CCN(C)CC1 | 1.89%
CCc1ccc(CN2CCC(CNC(=O)c3cc(-c4ccccc4Cl)cs3)C2)cc1 (stereo not given) | 7.86%
Cc1cc2nc(-c3ccc(C(=O)NCc4cccc(F)c4)cc3)[nH]c2cc1C | -0.23%
NC(=S)Cc1ccc2c(c1)OCO2 | -0.08%
CCN1CCN(Cc2c(O)ccc3c(=O)c(Oc4cc(C)cc(C)c4)c(C(F)(F)F)oc23)CC1 | 75.7%
COc1ccc(C[C@H](N)C(=O)N[C@H]2[C@@H](O)[C@H](n3cnc4c(N(C)C)ncnc43)O[C@@H]2CO)cc1 | 3.7% and 0.1%
CN(C)CCN(C)Cc1ccc(-c2ccc3c(Nc4ccc(Oc5ccccn5)cc4)ccnc3c2)o1 | -2.89%
Cc1ccc2nc(-c3ccc(C(=O)NC4CCN(Cc5ccccc5)CC4)cc3)[nH]c2c1C | 11.5%
CCc1sc(-c2ccc(C(C)(C)C)cc2)nc1C(=O)NCCCN1CCCC1=O | -1.44%
O=C(c1ccc(-c2ccc(-c3nc4ccccc4[nH]3)s2)cc1)N1CCCCC1CN1CCC(O)C1 (stereo not given) | 3.07%
CN1CCN(CCCN(Cc2cccc(-c3cccc(CNCc4ccc5c(c4)OCO5)c3)c2)C(=O)CCC2CCCC2)CC1 | 16.7%
Cc1nnc2c(NC(=O)NC3CCCC3)cc3cc(-c4ccc(CN(C)C)cc4)ccc3n12 | 0.94%
O=C(Nc1ccc(Cn2ncc(N3CCCNCC3)c(Cl)c2=O)cc1)Nc1cc(F)cc(C(F)(F)F)c1 | 2.7%
Cn1ccc(-c2cccc(Nc3ccnc4cc(-c5nccs5)ccc34)c2)n1 | -0.21%
O=S(=O)(NCCN1CCCC1)c1ccc(-c2cccc(CNCCc3cccs3)c2)cc1 | 5.24%

Biological target: Hexose transporter 1 (Plasmodium falciparum) (UniProt O97467)
Assay: ST_JUDE_LEISH: Cytotoxicity at 2uM final concentration against transgenic Leishmania Mexicana promastigotes LmPfHT that are glucose transport deficient and complemented with the Plasmodium falciparum hexose transporter. Activity is measured by DNA content using SYBR green in vitro
Assay type: functional

Structure (SMILES) | inhibition
N#Cc1cccc(Nc2nccc(Nc3ccc(Oc4ccccc4)cc3)n2)c1 | 5.4%
CCCCN(Cc1cnccc1-c1ccc(Br)cc1)c1ccc(C(O)(C(F)(F)F)C(F)(F)F)cc1 | 3.75%
Brc1cc(Br)c2c(c1)C(NCCCNc1nc3ncccc3[nH]1)CCN2 (stereo not given) | 78.5%
O=C(C=Cc1ccc(Cl)c(Cl)c1)NCCCCCN1CCC(CCNS(=O)(=O)c2ccc(Br)cc2)CC1 | 1.43%
N=C(NCCc1c[nH]c2ccccc12)NCc1ccccc1Cl | -1.07%
N#Cc1cncc(-c2nc3c(N4CCN(c5cnccn5)CC4)cccc3n2CCNCc2ccccc2)c1 | 1.47%
Cc1cc2c(cc1C(F)(F)F)N(C(=O)Nc1ccc(C(=O)NC3CCN(Cc4ccccc4)C3)cc1)CC2 (stereo not given) | 4.45%
O=C1C(C2CCC(c3ccc(Cl)cc3)CC2)=C2OCC3COC2(O3)c2ccccc21 (stereo not given) | 0.99%
Nc1nc(N)c2c(Oc3cccc4ccccc34)cccc2n1 | 2.3%
c1ccc(CN2CCC(NCc3ccccc3-c3ccc(CNCc4ccc5c(c4)OCO5)cc3)CC2)cc1 | 10.4%
O=[N+]([O-])c1ccc(-c2nc3cc(C4=NC5CCCCC5N4)ccc3[nH]2)cc1 (stereo not given) | -0.65%
O=C(CCN(Cc1ccco1)c1nc(-c2ccc(F)cc2)nc2ccccc12)NC1CC1 | 1.65%
Cc1cccc2nc(-c3cccc(-c4cccc(NC(=O)c5ccc(=O)[nH]n5)c4)c3)[nH]c12 | 1.34%
Cc1ccc(CN(Cc2ccc(C(=O)N(C)C)cc2)Cc2ccc3c(c2)OCCO3)cc1C | 0.35%
CCCCOc1ccc(C(=O)C(CCC(CNC(C)(C)C)C(=O)c2ccc(OCCCC)cc2)CNC(C)(C)C)cc1 (stereo not given) | 12.2%
O=C(/C=C/c1ccccc1Cl)NC1CCC(CN2CCC(c3c[nH]c4ccncc34)CC2)CC1 (stereo not given) | 0.35%
COc1c(C2=CCN(CCCCNC(=O)c3ccc(-c4ccc(C#N)cc4)cc3)CC2)ccc2c1CCCC2 | -0.52%
Cc1noc(C)c1-c1cccc(CNCc2cccc(-c3cccc(-c4nc5cccc(C)c5[nH]4)c3)c2)c1 | -0.81%
COc1cc2c(cc1C(F)(F)F)N(C(=O)Nc1cc(F)cc(-c3cccnn3)c1)CC2 | -2.17%
Cc1ccc(Nc2nc3cc(Nc4ccnc(Nc5ccc(CS(C)(=O)=O)cc5)n4)ccc3o2)cc1 | 9.37%

Structure (SMILES) | inhibition
O=c1[nH]ccc2nc(N[C@@H]3CCNC3)nc(Nc3ccc4c(c3)S(=O)(=O)CC4)c12 | 1.38%
O=C(Nc1ccsc1C(=O)NC1CCCCC1)c1ccc(F)cc1 | -1.32%
COc1ccc(-c2c(C(F)(F)F)nn(C)c2NC(=O)Nc2ccc(F)cc2F)cc1 | -0.84%
N#CC(c1ccc(Br)cc1)c1ccc2c(C(F)(F)F)cc(C(F)(F)F)nc2n1 (stereo not given) | 4.44%
CCOc1ccc(C(Cc2ccccc2)NC(=O)c2cccnc2)cc1OCC (stereo not given) | -2.62%
COc1ccc(NC(=O)c2csc(-c3cc(NC(=O)c4ccnc(N5CCCC5)c4)ccc3C)c2)cc1N1CCN(C)CC1 | 2.56%
CCc1ccc(CN2CCC(CNC(=O)c3cc(-c4ccccc4Cl)cs3)C2)cc1 (stereo not given) | 8.8%
Cc1cc2nc(-c3ccc(C(=O)NCc4cccc(F)c4)cc3)[nH]c2cc1C | 0.73%
NC(=S)Cc1ccc2c(c1)OCO2 | -0.33%
CCN1CCN(Cc2c(O)ccc3c(=O)c(Oc4cc(C)cc(C)c4)c(C(F)(F)F)oc23)CC1 | 73.3%
COc1ccc(C[C@H](N)C(=O)N[C@H]2[C@@H](O)[C@H](n3cnc4c(N(C)C)ncnc43)O[C@@H]2CO)cc1 | 1.9% and 3.79%
CN(C)CCN(C)Cc1ccc(-c2ccc3c(Nc4ccc(Oc5ccccn5)cc4)ccnc3c2)o1 | -0.77%
Cc1ccc2nc(-c3ccc(C(=O)NC4CCN(Cc5ccccc5)CC4)cc3)[nH]c2c1C | 7.69%
CCc1sc(-c2ccc(C(C)(C)C)cc2)nc1C(=O)NCCCN1CCCC1=O | -2.22%
O=C(c1ccc(-c2ccc(-c3nc4ccccc4[nH]3)s2)cc1)N1CCCCC1CN1CCC(O)C1 (stereo not given) | 2.95%
CN1CCN(CCCN(Cc2cccc(-c3cccc(CNCc4ccc5c(c4)OCO5)c3)c2)C(=O)CCC2CCCC2)CC1 | 12.2%
Cc1nnc2c(NC(=O)NC3CCCC3)cc3cc(-c4ccc(CN(C)C)cc4)ccc3n12 | 1.31%
O=C(Nc1ccc(Cn2ncc(N3CCCNCC3)c(Cl)c2=O)cc1)Nc1cc(F)cc(C(F)(F)F)c1 | 3.7%
Cn1ccc(-c2cccc(Nc3ccnc4cc(-c5nccs5)ccc34)c2)n1 | 0.32%
O=S(=O)(NCCN1CCCC1)c1ccc(-c2cccc(CNCCc3cccs3)c2)cc1 | 5.07%
